Consider 15 sequences from article PMC3218832.

Targets include RELARELA (p65 homodimer) (Homo sapiens, UniProt Q04206 1-307); p50p50 homodimer (Homo sapiens, UniProt P19838 7-356); RELB subunit;p50 subunit (Homo sapiens;Homo sapiens, UniProt Q01201;P19838 120-401;7-356).
Holding throughout (test): protein binding microarray; high values mean tight binding
Settings in all cases: dsDNA, one strand shown

A further assay has as its target T1, p52p52 homodimer (Homo sapiens, UniProt Q00653 4-332).
T1 sequence: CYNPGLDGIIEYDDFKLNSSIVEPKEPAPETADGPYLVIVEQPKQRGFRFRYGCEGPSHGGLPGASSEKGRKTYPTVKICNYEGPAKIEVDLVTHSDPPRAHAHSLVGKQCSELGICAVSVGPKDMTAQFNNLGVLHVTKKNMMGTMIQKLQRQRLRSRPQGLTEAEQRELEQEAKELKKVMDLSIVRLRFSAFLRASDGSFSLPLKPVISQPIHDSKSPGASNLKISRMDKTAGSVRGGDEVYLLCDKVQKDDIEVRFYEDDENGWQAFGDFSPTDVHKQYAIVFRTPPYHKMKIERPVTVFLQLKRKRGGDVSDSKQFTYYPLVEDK

For assay [1], the target named is RELA (p65) subunit of heterodimer;p50 subunit (Homo sapiens;Homo sapiens, UniProt Q04206;P19838 1-307;7-356).
Chain of RELA (p65) subunit of heterodimer;p50 subunit (Q04206 1-307, chain 1 of 2): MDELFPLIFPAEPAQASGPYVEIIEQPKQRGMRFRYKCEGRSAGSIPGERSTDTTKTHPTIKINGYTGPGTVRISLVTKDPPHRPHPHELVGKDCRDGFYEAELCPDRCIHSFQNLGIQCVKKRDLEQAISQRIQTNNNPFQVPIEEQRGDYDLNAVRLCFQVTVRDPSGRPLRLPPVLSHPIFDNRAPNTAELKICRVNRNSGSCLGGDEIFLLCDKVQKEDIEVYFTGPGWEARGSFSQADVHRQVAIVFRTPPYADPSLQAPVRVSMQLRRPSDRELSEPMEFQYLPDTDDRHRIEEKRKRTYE
Chain of RELA (p65) subunit of heterodimer;p50 subunit (P19838 7-356, chain 2 of 2): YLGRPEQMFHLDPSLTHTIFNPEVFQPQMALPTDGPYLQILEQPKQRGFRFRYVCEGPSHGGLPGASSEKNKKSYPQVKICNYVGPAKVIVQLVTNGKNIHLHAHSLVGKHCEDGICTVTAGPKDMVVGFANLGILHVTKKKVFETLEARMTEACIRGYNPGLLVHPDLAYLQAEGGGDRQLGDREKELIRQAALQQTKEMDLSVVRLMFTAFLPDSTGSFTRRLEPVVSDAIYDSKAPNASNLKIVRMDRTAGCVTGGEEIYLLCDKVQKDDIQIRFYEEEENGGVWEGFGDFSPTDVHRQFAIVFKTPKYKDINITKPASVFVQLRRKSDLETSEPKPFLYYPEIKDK
Assay [2] has as its target RELA (p65) subunit of heterodimer;p52 subunit (Homo sapiens;Homo sapiens, UniProt Q04206;Q00653 1-307;4-332).
The target of the next assay is T2, RELB subunit;p52 subunit (Homo sapiens;Homo sapiens, UniProt Q01201;Q00653 120-401;4-332).
T2 sequence 1: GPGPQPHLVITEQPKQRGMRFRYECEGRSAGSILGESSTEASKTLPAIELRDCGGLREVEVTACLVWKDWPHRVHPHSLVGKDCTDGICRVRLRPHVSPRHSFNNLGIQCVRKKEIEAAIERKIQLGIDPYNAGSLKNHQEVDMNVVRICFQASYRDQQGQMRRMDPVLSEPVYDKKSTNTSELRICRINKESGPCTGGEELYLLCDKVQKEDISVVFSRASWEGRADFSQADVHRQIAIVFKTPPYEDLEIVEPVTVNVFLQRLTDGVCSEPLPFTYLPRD
T2 sequence 2: T1 sequence

Assay [3] has as its target C-Rel subunit;p50 subunit (Homo sapiens;Homo sapiens, UniProt Q04864;P19838 1-285;7-356).
Assay [4] has as its target T3, C-Rel subunit;p52 subunit (Homo sapiens;Homo sapiens, UniProt Q04864;Q00653 1-285;4-332).
T3 sequence 1: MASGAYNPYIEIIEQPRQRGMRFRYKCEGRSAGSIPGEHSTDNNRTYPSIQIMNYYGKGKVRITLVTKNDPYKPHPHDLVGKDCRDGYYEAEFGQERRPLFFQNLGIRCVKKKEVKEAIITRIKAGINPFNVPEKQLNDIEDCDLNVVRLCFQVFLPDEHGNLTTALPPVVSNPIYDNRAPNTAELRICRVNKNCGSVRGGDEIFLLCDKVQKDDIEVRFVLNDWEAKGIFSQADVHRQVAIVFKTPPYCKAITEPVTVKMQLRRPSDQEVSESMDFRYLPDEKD
T3 sequence 2: T1 sequence

Chain of p50p50 homodimer (P19838 7-356): as the sequence (P19838 7-356, chain 2 of 2) above
Chain of RELARELA (p65 homodimer) (Q04206 1-307): as the sequence (Q04206 1-307, chain 1 of 2) above

As to CGGATTGCCCC, the binding signal with RELARELA (p65 homodimer) came to 2 z-score; with p50p50 homodimer it was 0.548 z-score; with p52p52 homodimer, 0.518 z-score; in assay [1], 1.35 z-score; in assay [2] it was 0.991 z-score; with RELB subunit;p50 subunit, 0.497 z-score. For the same sequence, the binding signal in the assay with RELB subunit;p52 subunit was 0.607 z-score; in [3], 1.07 z-score; in [4], 0.987 z-score.

As to AGGTGTCCCCC, the binding signal came to 0.286 z-score in the assay with RELARELA (p65 homodimer); 1.17 z-score in the assay with p50p50 homodimer; 0.966 z-score with p52p52 homodimer; 1.2 z-score in assay [1]; 1.19 z-score in [2]; 1.21 z-score with RELB subunit;p50 subunit. Moreover, the binding signal was found to be 1.46 z-score with RELB subunit;p52 subunit, 1.14 z-score in [3] and 1.02 z-score in assay [4].

Turning to GAGGAGGCCCT, the binding signal is -1.17 z-score with RELARELA (p65 homodimer); -1.07 z-score in the assay with p50p50 homodimer; -0.602 z-score with p52p52 homodimer; -1.02 z-score in assay [1]; -0.973 z-score in assay [2]; -0.68 z-score with RELB subunit;p50 subunit. Also, the binding signal is -0.644 z-score with RELB subunit;p52 subunit, -1.36 z-score in [3] and -0.766 z-score in [4].

With CAGAAGGCCCC, the binding signal with RELARELA (p65 homodimer) is -0.908 z-score; with p50p50 homodimer it was -0.224 z-score; with p52p52 homodimer, -0.259 z-score; in assay [1], -0.114 z-score; in [2], -0.223 z-score; in the assay with RELB subunit;p50 subunit, -0.248 z-score. The values for the binding signal (with RELB subunit;p52 subunit; in assay [3]; in [4]) were -0.262 z-score, -0.241 z-score and -0.183 z-score, respectively.

Consider CGAATGTCCCC, for which the binding signal came to 0.531 z-score in the assay with RELARELA (p65 homodimer); 1.1 z-score with p50p50 homodimer; 0.861 z-score in the assay with p52p52 homodimer; 1.09 z-score in assay [1]; 1.07 z-score in assay [2]; 1.07 z-score in the assay with RELB subunit;p50 subunit. In addition, the binding signal in the assay with RELB subunit;p52 subunit is 1.17 z-score; in assay [3], 1.01 z-score; in assay [4], 0.868 z-score.

For the sequence AAGGGTGCCCT, the binding signal with RELARELA (p65 homodimer) is -1.07 z-score; in the assay with p50p50 homodimer, -1.79 z-score; with p52p52 homodimer, -0.569 z-score; in assay [1] it was -1.02 z-score; in [2], -0.718 z-score; with RELB subunit;p50 subunit, -0.876 z-score. Moreover, the binding signal in the assay with RELB subunit;p52 subunit was -0.74 z-score; in assay [3], -1.1 z-score; in assay [4], -0.646 z-score.

Regarding AAAGAGACCCT, the binding signal in the assay with RELARELA (p65 homodimer) is -1.1 z-score; with p50p50 homodimer it was -0.515 z-score; in the assay with p52p52 homodimer it was -0.457 z-score; in [1] it was -0.679 z-score; in assay [2], -0.542 z-score; with RELB subunit;p50 subunit, -0.626 z-score. The binding signal was -0.766 z-score with RELB subunit;p52 subunit, -1.12 z-score in assay [3] and -0.688 z-score in assay [4].

Turning to CAGGTCGCCCC, the binding signal is -0.367 z-score with RELARELA (p65 homodimer); -0.385 z-score with p50p50 homodimer; -0.232 z-score with p52p52 homodimer; -0.268 z-score in assay [1]; -0.328 z-score in assay [2]; -0.18 z-score in the assay with RELB subunit;p50 subunit. In addition, the results for the binding signal (with RELB subunit;p52 subunit; in assay [3]; in [4]) were -0.126 z-score, 0.016 z-score and -0.13 z-score, respectively.

For the sequence CAGAGCTCCCC, the binding signal was -0.432 z-score with RELARELA (p65 homodimer); -0.0564 z-score in the assay with p50p50 homodimer; -0.163 z-score with p52p52 homodimer; 0.0392 z-score in assay [1]; -0.211 z-score in [2]; 0.161 z-score in the assay with RELB subunit;p50 subunit. Moreover, the results for the binding signal (with RELB subunit;p52 subunit; in [3]; in [4]) were -0.0377 z-score, 0.0629 z-score and -0.215 z-score, respectively.

Take GAGAAAACCCT: the binding signal with RELARELA (p65 homodimer) turned out to be 0.625 z-score; in the assay with p50p50 homodimer it was 0.495 z-score; with p52p52 homodimer, 0.559 z-score; in assay [1], 0.373 z-score; in [2], 0.499 z-score; with RELB subunit;p50 subunit, 0.0283 z-score. In addition, the binding signal was 0.361 z-score with RELB subunit;p52 subunit, 0.245 z-score in assay [3] and 0.234 z-score in assay [4].

For CAGGTTTCCCT, the binding signal with RELARELA (p65 homodimer) worked out at 0.821 z-score; with p50p50 homodimer, 1.16 z-score; with p52p52 homodimer it was 1.21 z-score; in assay [1] it was 1.39 z-score; in [2], 1.33 z-score; in the assay with RELB subunit;p50 subunit, 1.28 z-score. Moreover, the binding signal with RELB subunit;p52 subunit was 1.76 z-score; in assay [3], 1.26 z-score; in assay [4], 0.893 z-score.

Take GAGGGTGTCCC: the binding signal with RELARELA (p65 homodimer) came out at 0.223 z-score; with p50p50 homodimer it was 0.0932 z-score; with p52p52 homodimer, 0.206 z-score; in [1] it was 0.366 z-score; in assay [2], 0.191 z-score; in the assay with RELB subunit;p50 subunit it was 0.314 z-score. Moreover, the binding signal with RELB subunit;p52 subunit came out at 0.399 z-score; in [3], 0.469 z-score; in assay [4], 0.107 z-score.

Take GGGGTTGTCCC: the binding signal with RELARELA (p65 homodimer) stood at 2.19 z-score; with p50p50 homodimer, 0.663 z-score; in the assay with p52p52 homodimer it was 2.99 z-score; in assay [1] it was 1.73 z-score; in [2], 2.67 z-score; with RELB subunit;p50 subunit it was 2.02 z-score. Further, the values for the binding signal (with RELB subunit;p52 subunit; in assay [3]; in assay [4]) were 1.88 z-score, 1.31 z-score and 2.32 z-score, respectively.

Consider CAGAGTGTCCC, for which the binding signal was 0.916 z-score with RELARELA (p65 homodimer); 0.0211 z-score in the assay with p50p50 homodimer; 0.161 z-score with p52p52 homodimer; 0.185 z-score in [1]; 0.144 z-score in [2]; 0.304 z-score in the assay with RELB subunit;p50 subunit. In addition, the binding signal with RELB subunit;p52 subunit turned out to be 0.434 z-score; in [3], 0.274 z-score; in assay [4], 0.221 z-score.

On to AAGGGACCCCC, for which the binding signal was -0.529 z-score with RELARELA (p65 homodimer); 0.964 z-score in the assay with p50p50 homodimer; 0.927 z-score with p52p52 homodimer; 0.806 z-score in [1]; 0.93 z-score in [2]; 0.75 z-score with RELB subunit;p50 subunit. Moreover, the binding signal came to 0.929 z-score with RELB subunit;p52 subunit, 0.681 z-score in assay [3] and 0.75 z-score in assay [4].
